The subject of this test is Vero E6 infected with SARS-CoV-2. The experiment in a line: inhibition of SARS-CoV-2 cytopathic effect; higher = more antiviral protection, active = above 15. The note with it: 48 h. (In general: Damage to the host cells serves as the signal in cytopathic effect assays.)

Here are results for 19 compounds from the supplement of paper PMC13380429.

A number with no mark means an inactive call.

For `NCCNC(=O)c1ccc(Cl)cn1` [lazabemide], the “inhibition of SARS-CoV-2 cytopathic effect” value (shortened to “inhibition”) is 1.32% (1 nM); -0.18% (8.33 nM); -0.23% (100 nM); -0.24% (833.33 nM); 3.29% (10000 nM).
In the same order, the values of `C[C@@H](c1nc(-c2ccc(C#N)cc2)cs1)[C@](O)(Cn1cncn1)c1cc(F)ccc1F` [isavuconazole] are -2.38%, -2.11%, -0.9%, 1.65% and 2.79%.
Take `Nc1n[nH]c2nnc(-c3c(-c4ccccc4)nn4ccccc34)cc12`: the “inhibition” value was 0.55% (1 nM); -0.27% (8.33 nM); -1.29% (100 nM); 1.74% (833.33 nM); -2.81% (10000 nM).
In the same order, the values of `N#C/C(=C1/SC[C@@H](c2ccc(Cl)cc2Cl)S1)n1ccnc1` [luliconazole] are 1%, 1.92%, 2.17%, 1.1% and 3.29%.
In the same order, the values of `COc1ccc2c(NC(=O)Nc3cccc(C(F)(F)F)n3)ccnc2c1` are 1.28%, 1.81%, 2.91%, 10.2% and 11.1%.
In the case of `Cc1c(O)cccc1C(=O)N[C@@H](CSc1ccccc1)[C@H](O)CN1C[C@H]2CCCC[C@H]2C[C@H]1C(=O)NC(C)(C)C` [nelfinavir], the “inhibition” value is, setting by setting: (1 nM) -4.7%; (8.33 nM) -3.72%; (100 nM) -1.32%; (833.33 nM) 3.72%; (10000 nM) 43.2% (active).
In the same order, the values of `C[C@@H](N)[C@H]1CC[C@H](C(=O)Nc2ccncc2)CC1` are -2.16%, -4.44%, -2.01%, 2.02% and -3.54%.
The corresponding values for `Nc1ncc2c(n1)CC(c1ccco1)CC2=O` (stereo not given) are 2.9%, 3.51%, 2.68%, 4.74% and 3.17%.
Consider `COc1ccc(/C=C2\CCCN=C2c2cccnc2)c(OC)c1`, for which the “inhibition” value reads like this: (1 nM) -0.63%; (8.33 nM) 0.1%; (100 nM) 0.18%; (833.33 nM) 1.08%; (10000 nM) 2.4%.
In the same order, the values of `Cc1ccc(Oc2ccccc2-c2csc(N=C3NCCCN3)n2)c(C)c1` [abafungin] are 2.5%, 1.5%, 1.28%, -1.03% and -6.36%.
In the same order, the values of `O=C1c2c(O)cc(O)cc2O[C@H](c2ccc(O)c(O)c2)[C@H]1O` [taxifolin] are 0.69%, 1.31%, 0.66%, 0.83% and 2.25%.
The corresponding values for `O=[N+]([O-])c1ccccc1S(=O)(=O)NCC1CCC(CNC[C@H]2CCc3ccccc3C2)CC1` (stereo not given in full) are 0.09%, 1.35%, -1.44%, -4.04% and 42.4% (active).
On to `O=C(NCCCN1CCC2(CC1)OCc1ccccc12)[C@H]1CCCN1Cc1ccccc1`, for which the “inhibition” value by setting is: (1 nM) -4.44%; (8.33 nM) -4.12%; (100 nM) -5.12%; (833.33 nM) -1.81%; (10000 nM) 0.56%.
In the same order, the values of `COc1ccc(COc2cc3oc(=O)c4cc(C(C)O)ccc4c3cc2OC)cc1` (stereo not given) [palomid-529] are 0.28%, -1.83%, 0.02%, -0.05% and 1.22%.
The corresponding values for `Cc1ccc(NC(=O)c2cccc(C(C)(C)C#N)c2)cc1Nc1ccc2ncn(C)c(=O)c2c1` are 1.24%, 2.77%, -0.67%, -2.75% and -1.17%.
The corresponding values for `CCC(CC)CC1(C(=O)Nc2ccccc2SC(=O)C(C)C)CCCCC1` [dalcetrapib] are -1.76%, -0.46%, -1.34%, -4.44% and -2.5%.
Consider `N=C(N)NCCN1CCCCCCC1` [guanethidine], for which the “inhibition” value was 1.98% (1 nM); 0.59% (8.33 nM); 4.01% (100 nM); 2.31% (833.33 nM); 0.3% (10000 nM).
`CN1CCN(C(=O)c2cc3cc(Cl)ccc3[nH]2)CC1`: the “inhibition” value is -0.68% (1 nM); 0.59% (8.33 nM); -1.58% (100 nM); -1.48% (833.33 nM); -1.13% (10000 nM).
Consider `CCOc1ccc(Cc2cc([C@]34OC[C@](CO)(O3)[C@@H](O)[C@H](O)[C@H]4O)ccc2Cl)cc1` [ertugliflozin], for which the “inhibition” value reads like this: (1 nM) -4.37%; (8.33 nM) -4.65%; (100 nM) -2.3%; (833.33 nM) -0.17%; (10000 nM) 0.59%.
